Only some compounds are listed: those with a hit (about 1.2% of all), similar ones and a draw of the others.
Platelet DG rel – platelet dense granule release activity. 300,000 compounds, 0.22% hits. AID 1663. inhibition, %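 (compounds screened at 7.5 µM in platelet-rich plasma)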. human platelet-rich plasma, SFLLRN dense granule ATP release, luminescence;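 active = mean replicate score, as percent of positive control, at or above 50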
CR mimetic SO – lowers age-related superoxide in aged yeast cells; AID 2690; 330,000 compounds, 0.18% hits; S. cerevisiae aged cells, superoxide DHE fluorescence; hits give low values; superoxide response (% of plate mean), % at 10 µM;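 active = superoxide response under a set limit, about three screen SD below normal, cut at about 65% in these data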;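 also: yeast aged for seven days with compound at 30 °C before DHE staining; 100% = average MFI of all compound-treated wells on the plate with controls excluded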
SKN-1 block – inhibitors of C. elegans SKN-1. C. elegans VP596 Pgst-4::GFP/RFP ratio, acrylamide-induced, 24 h. inhibition, % at 21.8 µM. 360,000 compounds, 0.49% hits. AID 624304;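 active = interference check ratio from 0.5 to 1.5 plus GFP to RFP signal ratio inhibition reaching or exceeding a fixed threshold, cut at about 30% in these data, passing the limit was not always enough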
VLA-4 inh – inhibition in a human VLA-4 binding assay; VLA-4 expressing cells, ligand binding flow cytometry; AID 2557; 330,000 compounds, 0.2% hits; inhibition, % (about 7 µM as worked out from the volumes in the protocol); in the data active = inhibition above about 50%
Target sequence (P13612 whole entry, looked up): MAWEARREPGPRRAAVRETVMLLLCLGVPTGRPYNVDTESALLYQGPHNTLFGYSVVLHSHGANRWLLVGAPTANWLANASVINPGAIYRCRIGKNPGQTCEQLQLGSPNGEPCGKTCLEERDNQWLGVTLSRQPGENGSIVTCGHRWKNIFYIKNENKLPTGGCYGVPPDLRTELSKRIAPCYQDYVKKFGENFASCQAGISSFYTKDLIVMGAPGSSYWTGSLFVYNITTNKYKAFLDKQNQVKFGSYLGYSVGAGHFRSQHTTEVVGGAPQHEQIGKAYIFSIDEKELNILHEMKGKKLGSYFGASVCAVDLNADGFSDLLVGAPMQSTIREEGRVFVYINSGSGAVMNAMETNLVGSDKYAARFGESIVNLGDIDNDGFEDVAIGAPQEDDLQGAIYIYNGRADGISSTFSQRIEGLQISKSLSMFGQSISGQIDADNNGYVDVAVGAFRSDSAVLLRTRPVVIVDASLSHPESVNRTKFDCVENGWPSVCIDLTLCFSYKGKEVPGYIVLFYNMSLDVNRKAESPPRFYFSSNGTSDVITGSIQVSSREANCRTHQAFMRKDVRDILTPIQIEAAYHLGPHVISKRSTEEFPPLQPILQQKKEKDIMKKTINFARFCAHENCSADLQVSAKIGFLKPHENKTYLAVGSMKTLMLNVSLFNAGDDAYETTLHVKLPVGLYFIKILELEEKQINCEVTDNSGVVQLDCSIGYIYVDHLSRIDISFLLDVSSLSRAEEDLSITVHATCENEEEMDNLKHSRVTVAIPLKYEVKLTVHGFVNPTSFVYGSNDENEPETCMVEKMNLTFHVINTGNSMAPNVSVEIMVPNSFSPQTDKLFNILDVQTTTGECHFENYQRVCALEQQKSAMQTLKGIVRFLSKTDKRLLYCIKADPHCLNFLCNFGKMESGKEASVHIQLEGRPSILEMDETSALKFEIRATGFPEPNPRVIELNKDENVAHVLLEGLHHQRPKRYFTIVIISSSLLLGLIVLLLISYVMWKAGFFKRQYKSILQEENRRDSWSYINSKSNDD
ABCB6 inh 2 – blocks the human ABCB6 transporter; Q9NP58; K562-ABCB6 porphyrin accumulation, flow cytometry, 1 h; hits give low values; fluorescence ratio to DMSO, % at 10 µM; 360,000 compounds, 0.19% hits;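 active = fluorescence ratio to DMSO below 75%, the collection mean minus 3 SD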;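 also: signal is porphyrin accumulated inside mitochondria; 100% equals median channel fluorescence of DMSO control wells; lower ratio means ABCB6 inhibition with less porphyrin fluorescence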
Starred values were filed as active, the others as inactive; ? = inconclusive; / = no result shown.

SMILES | Platelet DG rel | CR mimetic SO | SKN-1 block | VLA-4 inh | ABCB6 inh 2
COc1ccc(C(=O)NCc2ccc3c(c2)cc(C)n3C)cc1 | ? | 103 | 44* | -5 | 105
CCN1C(=O)C2C(c3ccccc3F)NC(Cc3ccc(O)cc3)(C(=O)OC)C2C1=O (stereo unspecified) | 0 | 109 | 37* | -13 | 99
COc1cccc(N(C(=O)CCl)C(C(=O)NCCc2ccccc2)c2cccs2)c1 (stereo unspecified) | -4 | 96 | 10 | 14 | 104
COc1cccc(N2CCN(C(=O)C3CCN(C(=O)Nc4ccccc4)CC3)CC2)c1 | / | / | 1 | / | 95
Fc1ccc(CNc2nc(-c3ccccc3)nc3ccccc23)cc1 | 1 | / | 46* | / | 101
COc1cccc(C2=NN(C(C)=O)C(c3cccs3)C2)c1 (stereo unspecified) | 2 | 107 | 36* | 10 | 92
CCOC(=O)Nc1cccc2c1-c1ccc([N+](=O)[O-])cc1C2=O | / | / | 40* | / | 103
O=[N+]([O-])c1ccc(OCc2cnc(Cl)s2)cc1 | / | / | 54* | / | 103
COc1ccc(Br)cc1CNC(=O)c1ccc2c(c1)N(C)CCS2 | 97* | 102 | 5 | -4 | 92
CC(=O)N1CCC(C(=O)N2c3ccccc3N=C(c3ccc4c(c3)OCO4)C2C(=O)Nc2c(C)cccc2C)CC1 (stereo unspecified) | / | / | -7 | / | /
COc1ccc(OCc2cnc(Cl)s2)cc1 | -1 | 106 | 21 | 16 | 104
Cc1ccc(C)c(N2CCN(S(=O)(=O)c3ccc4c(c3)OCCO4)CC2)c1 | 57* | 102 | 4 | 7 | 102
COc1ccccc1/C=C/C=N\N1CCN(Cc2ccccc2Cl)CC1 | 0 | 85 | 15 | 21 | 98
C[C@@H](NC(=O)/C(C#N)=C/c1ccc(O)c(O)c1)c1ccccc1 | / | 107 | -10 | -4 | 96
CC(C)C(=O)Nc1ncc2c(n1)CC(c1cccs1)CC2=O (stereo unspecified) | 65* | 101 | 4 | 15 | 115
COc1ccc(/C=C/C(=O)NC(=S)NNC(=O)Cc2cccs2)cc1 | 1 | 58* | 22 | 14 | 115
COc1ccc(N2CCN(C(=O)c3ccc(SC)cc3OC)CC2)cc1 | 13 | 94 | -4 | 3 | 100
O=C(/C=C/Sc1ccccc1)c1ccccc1 | 10 | 94 | 81* | 29 | 95
CC(C)(O)C#Cc1ccc(N2C(c3ccsc3)=Cc3ccc(F)cc3C2c2c[nH]c3ccccc23)cc1 (stereo unspecified) | / | / | -12 | / | 110
Cc1csc2nc(CNC(=O)CCC(=O)O)cn12 | -7 | 81 | -9 | 11 | 96
Cc1cc2cc(CNC(=O)COc3ccccc3)ccc2n1C | -4 | 100 | 65 | 2 | 97
CCOC(=O)c1c(C)cc(C)n2c1nc1ccccc12 | 6 | 96 | 40* | 10 | 89
C=C[C@@]1(C)CC(=O)[C@]2(O)[C@@]3(C)[C@@H](O)CCC(C)(C)[C@@H]3[C@H](O)[C@H](OC(C)=O)[C@@]2(C)O1 | 90* | 86 | -8 | 34 | 93
CCCCC(CC)CO (stereo unspecified) | / | 86 | -10 | -2 | 99
Clc1ccc(-c2nnc(SCc3ccon3)o2)c(Cl)c1 | 10 | 100 | 37* | 10 | 104
SMILES | Platelet DG rel | CR mimetic SO | SKN-1 block | VLA-4 inh | ABCB6 inh 2
CC(C)(C)OC(=O)N1C(=O)[C@](OC(=O)c2ccccc2)(c2ccc(F)cc2)c2ccccc21 | / | / | 19 | / | 97
Cc1ccc(NC(=O)COC(=O)C2(C)CC2(Cl)Cl)cc1S(=O)(=O)N1CCOCC1 (stereo unspecified) | / | / | 41* | / | 94
Cc1nnc(SCCn2c(Br)nc3c2c(=O)n(C)c(=O)n3C)s1 | 7 | 101 | -9 | 4 | 103
Cc1cc(C)c(OCCOCCN2CCNCC2)c(C)c1 | -1 | 110 | 39* | 12 | 112
N=c1c2ccccc2nc2n1CCCCC2 | / | / | 1 | / | 97
CC1=C(C(=O)N(C(C)C)C(C)C)CC(CC(=O)NCCN2CCOCC2)C(=O)N1CCCN1CCCC1=O (stereo unspecified) | / | / | 0 | / | 95
COc1ccc(-c2nc(-c3cccs3)no2)cc1 | 32 | 104 | 38* | 23 | 101
COC(=O)[C@]12CCCCC=C1N(Cc1ccc3c(c1)OCO3)C(=O)[C@H](CC(=O)NCC13CC4CC(CC(C4)C1)C3)C2 | / | / | 0 | / | /
O=C(Nc1ccc(Oc2ccccc2)cc1)c1csc([C@H]2C[C@H](O)[C@@H](CO)O2)n1 | / | / | 13 | / | 92
CCOC(=O)c1cc2cc([N+](=O)[O-])ccc2oc1=O | 59* | 103 | -15 | 15 | 93
COc1ccc(/C=N/Nc2ccccn2)cc1O | 80* | 94 | 4 | -1 | 102
C[C@@H]1CN([C@@H](C)CO)C(=O)CCCn2cc(nn2)CO[C@H]1CN(C)S(=O)(=O)c1ccc(Cl)cc1 | / | / | -11 | / | 102
COCCCn1cnc2c(c1=O)c1nc3ccccc3nc1n2CCc1ccccc1 | 11 | / | 36* | / | 92
COCCNC(=O)C1(C)CCCN(Cc2cc3ccccc3o2)C1 (stereo unspecified) | / | / | 12 | / | 99
Cc1cccc(C)c1OCc1cc(C(=O)N2CCN(C3CCCC3)CC2)no1 | 1 | 100 | 50* | -5 | 81
COc1cccc(C2Nc3ccc4ccccc4c3C3=C2C(=O)CC(C)(C)C3)c1OCC(=O)O (stereo unspecified) | 7 | 101 | 35* | 0 | 103
O=C(CNc1ccccc1)N/N=C/c1ccc([N+](=O)[O-])cc1 | 3 | 105 | 3 | 62* | 104
Cc1c(C(=O)Nc2cccc(C(F)(F)F)c2)oc2ccc(S(=O)(=O)N3CCOCC3)cc12 | / | 93 | 36* | 18 | 97
Cc1cc2cc(CN3C(=O)c4ccccc4C3=O)ccc2n1C | -2 | 88 | 46* | -25 | 425
O=S1(=O)CC(O)C(O)CS1 (stereo unspecified) | / | / | 11 | / | 96
Cc1cnc(C(=O)Nc2ccccc2-c2ccc(C)o2)cn1 | -2 | 101 | 36* | 0 | 100
COc1cc2c(cc1OC)-c1cc(NC3CC3)nc(=O)n1CC2 | 44 | 91 | -1 | -6 | 102
O=C(Nc1ccccc1F)c1c[nH]c(=O)[nH]c1=O | 66* | 101 | 3 | -3 | 105
Cc1ccc(C)c(NC(=O)c2cc(S(=O)(=O)N3CCOCC3)cn2C)c1 | 111* | 91 | -15 | 13 | 96
O=C(C1CCN(S(=O)(=O)c2ccc(Cl)cc2)CC1)N1CCC1 | -2 | 94 | -2 | -5 | 99
SMILES | Platelet DG rel | CR mimetic SO | SKN-1 block | VLA-4 inh | ABCB6 inh 2
CCc1ccc(C(O)c2ncc(-c3ccccc3Cl)[nH]2)cc1 (stereo unspecified) | / | / | 2 | / | 105
COc1cccc(CNC(=O)[C@@H]2CCCN2C(=O)[C@H]2CCCCN2S(=O)(=O)c2ccc(OC)c(C)c2)c1 | / | / | 15 | / | 95
COc1ccccc1C(=O)Nc1c[nH]c(=O)[nH]c1=O | 96* | 102 | 4 | -1 | 104
COc1cc(/C=N/NC(=O)c2nonc2C)ccc1O | 53* | 107 | 14 | 4 | 103
CN1C(=O)c2ccc(N3CCCC3)cc2C1=O | 5 | 94 | 14 | -3 | 101
CCc1nc2c(OCc3ccc(C(F)(F)F)cc3)cccn2c1N(C)C(=O)c1ccncc1 | / | / | 54* | / | 96
COc1ccc(C(=O)NC(=S)Nc2cccnc2)cc1[N+](=O)[O-] | 0 | 48* | 5 | 2 | 94

High-throughput results: PubChem BioAssay, several laboratories
